# Coupling enz – counter-screen for Giardia aldolase inhibitors: coupling enzyme system | 290,000 compounds, 0.67% hits | coupling enzyme system counterscreen, AmpLite Red fluorescence | activity change, negative = inhibition, % at 58.2 µM, hits read low | AID 2472; in the data active = activity change below about -30%
#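 Counterscreen of the coupled detection system alone, without aldolase: glyceraldehyde-3-phosphate coupling enzymes plus AmpLite Red readout. Compounds at 57.5 uM final, 10 min RT preincubation, 20 min RT reaction, fluorescence 525/598 nm.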
# RGS12 GoLoco inh – blocks human Gai1 binding to RGS12 GoLoco peptide, red readout; Potency, µM (series often up to 61.6 µM), without a hit: at the top dose activity, negative = inhibition, actives largely listed as inhibitors; Gai1:RGS12 GoLoco peptide FP, rhodamine, 10 min; 230,000 compounds, 0.44% hits; active = well fitted inhibition curve with a large enough effect, not every such curve was filed as active; inactive = no such curve, though single readings can be large or run the other way; also: potency is read from the fitted curve at half-maximal effect; nearly all actives have a fitted effect of over 30% in size
# Target sequence (P63096 whole entry, looked up): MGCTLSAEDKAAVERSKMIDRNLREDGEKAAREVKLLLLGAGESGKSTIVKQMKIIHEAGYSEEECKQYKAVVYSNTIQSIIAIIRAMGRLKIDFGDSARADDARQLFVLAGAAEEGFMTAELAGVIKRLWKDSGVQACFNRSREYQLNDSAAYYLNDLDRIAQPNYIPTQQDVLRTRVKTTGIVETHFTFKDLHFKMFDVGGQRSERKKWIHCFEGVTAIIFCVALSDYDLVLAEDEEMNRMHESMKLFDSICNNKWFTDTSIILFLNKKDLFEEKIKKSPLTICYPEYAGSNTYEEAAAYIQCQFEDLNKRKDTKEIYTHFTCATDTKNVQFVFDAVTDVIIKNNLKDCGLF
# ALDH1A1 block – inhibitors of human aldehyde dehydrogenase 1A1; P00352; Purified ALDH1A1, NADH fluorescence, propionaldehyde substrate; Potency, µM (titrated, usually from 75.3 µM), inactives show at the top dose activity, negative = inhibition, hits mostly inhibitors; 220,000 compounds, 7.3% hits; active = well fitted inhibition curve with a large enough effect, not every such curve was filed as active; inconclusive = small, poorly fitted or top-dose-only effect, or another doubt; inactive = no such curve, though single readings can be large or run the other way;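 also: potency is read from the fitted curve at half-maximal effect; plate controls were no enzyme wells and a reference inhibitor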
# NPSR antag – blocks cAMP signaling of the human neuropeptide S receptor; Q6W5P4; CHO-NPSR cells, cAMP TR-FRET, antagonist mode; Potency, µM (series often up to 38.3 µM), inactives show at the top dose activity change, negative = inhibition, hits mostly inhibitors; 220,000 compounds, 1% hits; AID 1461; also: potency is read from the fitted curve at half-maximal effect; nearly all actives have a fitted effect of over 50% in size
# KDM4E inh – inhibitors of human JMJD2E histone demethylase; JMJD2E catalytic domain, FDH-coupled NADH fluorescence (FDH is formaldehyde dehydrogenase); AID 2147; 230,000 compounds, 1.6% hits; B2RXH2; Potency, µM (doses to about 57.1 µM), inactives show at the highest dose activity change, negative = inhibition, most hits filed as inhibitors; active = well fitted inhibition curve with a large enough effect, not every such curve was filed as active; inconclusive = small, poorly fitted or top-dose-only effect, or another doubt; inactive = no such curve, though single readings can be large or run the other way;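 also: potency is read from the fitted curve at half-maximal effect; 0% = wells with enzyme and -100% = buffer wells without enzyme; nearly all actives have a fitted effect of over 50% in size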
# Target sequence (B2RXH2 1-337 limits assumed): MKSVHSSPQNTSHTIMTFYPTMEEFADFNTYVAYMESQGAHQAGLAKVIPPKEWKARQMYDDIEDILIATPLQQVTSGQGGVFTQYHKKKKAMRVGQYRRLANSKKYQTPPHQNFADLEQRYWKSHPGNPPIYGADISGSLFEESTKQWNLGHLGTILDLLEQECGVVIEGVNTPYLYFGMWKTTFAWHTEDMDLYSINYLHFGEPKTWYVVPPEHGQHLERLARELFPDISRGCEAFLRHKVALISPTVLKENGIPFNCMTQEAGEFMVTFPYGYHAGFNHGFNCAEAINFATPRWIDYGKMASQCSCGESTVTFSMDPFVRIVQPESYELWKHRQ
# Sfp inh – inhibitors of Bacillus subtilis Sfp phosphopantetheinyl transferase | AID 1490 | Potency, µM, for inactives: largest response in the series, negative = inhibition, usual class: inhibitors | 310,000 compounds, 3.5% hits | Q9F4F7 | Biochemical Sfp PPTase activity, qHTS;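 also: the enzyme is Sfp with the accession as filed and its product quenches rhodamine fluorescence; potency is read from the fitted curve at half-maximal effect; 0% = enzyme reaction without inhibitor and -100% = no enzyme wells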
#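 Buffer: 50 mM Hepes-Na pH 7.6, 10 mM MgCl2, 0.01% Nonidet P-40, 0.01% BSA. Enzyme 15 nM, pre-exposed to compound 15 min; substrates then added and fluorescence change tracked over 30 min.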
# Active calls of the source: *; i = inactive; ? = inconclusive; · = no result given; ! = not active in a repeat; [ ] = another dose, or the depositor's remark. Sampled rows, rich in hits. Any-hit rate of the full collection: about 8.5%. Unless noted, calls follow the shape of the dose curve; as a rule, active = well fitted curve in the direction sought with a large enough effect; inconclusive = small, poorly fitted or top-dose-only effect, or another doubt; inactive = no such curve, though single readings can be large; an effect the other way counts as inactive or inconclusive. Unless noted, % is scaled to controls: 0 for no effect and ±100 for the full control effect.
SMILES,Coupling enz,RGS12 GoLoco inh,ALDH1A1 block,NPSR antag,KDM4E inh,Sfp inh
COC(=O)C1=C(C)N(Cc2ccccc2)C(=NCc2cccc(Cl)c2)N[C@H]1c1cccc(F)c1,-4,·,·,·,·,56µM*
c1ccc(-c2noc(CSc3nnc(Cc4cccs4)n3-c3ccccc3)n2)cc1,3,-10%,?,-16%[46.1 µM],2%,-1%
Cc1ccc(C(=O)Nc2ccc(F)cc2)cc1NC1=NC2CS(=O)(=O)CC2S1 (stereo not drawn),-2,·,·,·,·,1%
CCOC(=O)c1c(-c2ccc(-c3ccccc3)cc2)csc1NC(=O)C1C2CCC(O2)C1C(=O)O (stereo not drawn),11,0%,?,?,?,50µM*
O=C(NNC(=O)c1ccccc1Cl)c1cccs1,2,8%,0%,-1%[46.1 µM],3%,-1%
COCCCNC(=O)c1c(N)n(-c2ccc3c(c2)OCO3)c2nc3ccccc3nc12,-47*,-3%,?,-13%[46.1 µM],?,-20%
COc1ccc(OC)c2c(=O)cc(C(=O)O)[nH]c12,-3,3%,·,2%,-11%,-24%
CCOc1ccc(S(=O)(=O)N(C)CC(=O)NC2CC2)cc1,·,·,·,·,·,8%
O=C(NCC(O)COc1ccc([N+](=O)[O-])cc1)Nc1ccccc1 (stereo not drawn),3,2%,20µM*,5%,-1%,6%
O=C(COc1ccc(Br)cc1)NC1CC1,·,·,·,·,·,23%
CCCn1c(N/N=C\C=C\c2ccccc2)nc2c1c(=O)[nH]c(=O)n2C,0,7%,0%,-22%,?,-24%
CCN1C(=O)/C(=C\C(=O)c2cccs2)c2cc(Br)ccc21,-1,7%,11µM*,-28%,-7%,20µM*
CCN(CC)C(=O)CSc1nc2c(sc(=S)n2-c2ccccc2)c(=O)n1-c1ccccc1OC,1,·,·,·,·,15%
COCCC(=O)N1CCCC(CCC(=O)NCc2ccc(F)c(F)c2)C1 (stereo not drawn),-1,13%,2%,-6%,-1%,26%
CCOC(=O)C1CCCN(C/C=C/c2ccccc2)C1 (stereo not drawn),2,·,·,·,·,-11%
Cc1ccsc1C(=O)OCc1nc2ccccc2c(=O)[nH]1,-35*,0%,-5%,-14%[46.1 µM],-12%,1%
O=C(c1cc2c(s1)CCCC2)N1CCN(c2ccccc2)CC1,2,-8%,22µM*,-20%,-1%,-2%
CCCOc1cccc(-c2cc(C(=O)NN)c3ccccc3n2)c1,-4,6%,?,8%,11µM*,2%
COc1cc(C(=S)N2CCOCC2)ccc1OC(=O)c1cc(OC)c(OC)c(OC)c1,0,·,·,·,·,50µM*
Cc1nc2ccccc2n1CCC(=O)O,0,11%,13%,-2%[46.1 µM],1%,8%
O=C(c1ccco1)[C@@H]1[C@@H]2C(=O)N(c3ccc(F)cc3)C(=O)[C@@H]2[C@H]2C=Cc3ccccc3N21,-8,11%,?,-36%,-17%,50µM*
Cc1ccc(/C=C/C(=O)c2ccc(O)cc2)cc1,1,-3%,·,-29%,-3%,9%
CC1CCC2(CC1)NC(=S)N(c1ccccc1)N2 (stereo not drawn),5,4%,16µM*,-5%[46.1 µM],?,56µM*
CCOC(=O)C1CCCN(CC(=O)NC2=Nc3ccccc3N=C(C)C2c2ccccc2)C1 (stereo not drawn),2,3%,4.5µM*,?,5%,6%
O=C1CC2(CCCC2)CC(=O)N1CCNCC1COc2ccccc2O1 (stereo not drawn),·,79%,28µM*,·,·,-27%
SMILES,Coupling enz,RGS12 GoLoco inh,ALDH1A1 block,NPSR antag,KDM4E inh,Sfp inh
CCN(CC)CCN1C(=O)C2C(C(=O)Nc3ccc(C(C)C)cc3)C3C=CC2(O3)C1C(=O)NC1CCCCC1 (stereo not drawn),-1,·,·,·,·,12%
CC12CC[C@@](C(=O)O)(C(=O)C1=O)C2(C)C,3,2%,0%,·,3%,3%
O=C(Nc1nccs1)c1ccc2c(=O)n3c(nc2c1)CCCCC3,1,·,?,-30%[46.1 µM],2%,17%
Cc1ccc(S(=O)(=O)Oc2ccc(/C=C(/NC(=O)c3ccccc3)C(=O)Nc3ccccc3)cc2)cc1,3,-11%,?,-24%[46.1 µM],-5%,9%
COC(=O)C(Cc1ccc(O)cc1)NC(=O)CCOc1ccc(OC)cc1 (stereo not drawn),-1,·,·,·,·,24%
CCN(CC)S(=O)(=O)c1ccc2c(c1)nc(CCC(=O)Nc1ccc3c(c1)OCO3)n2C,-5,2%,7.9µM*,-4%,5%,-13%
O=C(Nc1ccc(-c2csc(Nc3cccc(C(F)(F)F)c3)n2)cc1)c1ccccc1,0,6%,·,-40%,?,23%
O=[N+]([O-])c1cc(N(CCO)CCO)ccc1NCCO,·,0%,?,·,·,·
O=C(O)CS(=O)CC(=O)Nc1cccc(C(F)(F)F)c1 (stereo not drawn),-1,10%,1.8µM*,10%,1%,-3%
CCN1CCN(c2ccc(NC(=O)c3ccc([N+](=O)[O-])o3)cc2Cl)CC1,-7,5%,20µM*,-14%,0%,13%
CC(C)CN1C=C2C(=O)C(C)(OC(=O)C3CCCC3)C(=O)C=C2C=C1c1ccsc1 (stereo not drawn),1,0%[14.2 µM],7%[13.5 µM],-9%,32µM*!,16%
CCCCC(=O)Nc1nnn(CCC)n1,4,3%,12%,-5%[46.1 µM],10%,7%
O=C(Cc1ccc(F)cc1)Nc1cccc(-c2cn3c(n2)SCC3)c1,1,-7%,0%,-1%,-12%,1%
CN(C)c1ccc(C(=O)/C=C/c2ccco2)cc1,-2,12%,8.9µM*,-18%,?,50µM*
NC(=O)c1c(-c2cccs2)csc1N,-45*,3%,?,-8%[46.1 µM],?,40µM*
CC(C)(C)Cc1nnc(NC(=O)Cc2ccc([N+](=O)[O-])cc2)s1,3,-7%,11µM*,-9%[46.1 µM],-2%,40µM*
O=C(CBr)Nc1c2c(nn1-c1ccccc1)CSC2,2,·,·,·,·,-14%
Cc1ccc(NC(=O)CSc2nc(N)cc(=O)[nH]2)cc1S(=O)(=O)N1CCOCC1,6,13%,4%,-22%,0%,19%
O=C1CN(C(=O)COc2ccc(F)cc2Br)c2ccccc2N1,-2,43%,?,5%,18%,-12%
CCN(CC)c1ccc(C=Nc2ccc(N(C)C)cc2)c(O)c1,-27,122%,?,?,-1%,50µM*
Cc1ccccc1C(=O)Nc1nnc(SC(C)C)s1,2,i,16µM*,-8%,-13%,-3%
O=C1N/C(=C\c2ccc(O)cc2)C(=O)c2ccccc21,-31*,8%,?,-10%[46.1 µM],-8%,-77%

# Bioassay records from PubChem.
